Hit rate of the full screen: of about 2,300 compounds, about 180 (7.8%) were called active.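 Rule for the calls: active = average inhibition of at least 30% in the single-concentration confirmation test; inactive = the rest.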 These entries were drawn from the full list.

This experiment deals with DNA (cytosine-5)-methyltransferase 1 (Homo sapiens) (UniProt P26358). Nature of the experiment: DNMT1 methyltransferase inhibitor retest, confirmation, biochemical, molecular beacon, fluorescence, single concentration (AID 602385). As to conditions: DNMT1 molecular beacon HinP1I cleavage, at 10 µM, active compounds read high.
DNA (cytosine-5)-methyltransferase 1 (Homo sapiens), sequence (P26358 504-1616 limits assumed): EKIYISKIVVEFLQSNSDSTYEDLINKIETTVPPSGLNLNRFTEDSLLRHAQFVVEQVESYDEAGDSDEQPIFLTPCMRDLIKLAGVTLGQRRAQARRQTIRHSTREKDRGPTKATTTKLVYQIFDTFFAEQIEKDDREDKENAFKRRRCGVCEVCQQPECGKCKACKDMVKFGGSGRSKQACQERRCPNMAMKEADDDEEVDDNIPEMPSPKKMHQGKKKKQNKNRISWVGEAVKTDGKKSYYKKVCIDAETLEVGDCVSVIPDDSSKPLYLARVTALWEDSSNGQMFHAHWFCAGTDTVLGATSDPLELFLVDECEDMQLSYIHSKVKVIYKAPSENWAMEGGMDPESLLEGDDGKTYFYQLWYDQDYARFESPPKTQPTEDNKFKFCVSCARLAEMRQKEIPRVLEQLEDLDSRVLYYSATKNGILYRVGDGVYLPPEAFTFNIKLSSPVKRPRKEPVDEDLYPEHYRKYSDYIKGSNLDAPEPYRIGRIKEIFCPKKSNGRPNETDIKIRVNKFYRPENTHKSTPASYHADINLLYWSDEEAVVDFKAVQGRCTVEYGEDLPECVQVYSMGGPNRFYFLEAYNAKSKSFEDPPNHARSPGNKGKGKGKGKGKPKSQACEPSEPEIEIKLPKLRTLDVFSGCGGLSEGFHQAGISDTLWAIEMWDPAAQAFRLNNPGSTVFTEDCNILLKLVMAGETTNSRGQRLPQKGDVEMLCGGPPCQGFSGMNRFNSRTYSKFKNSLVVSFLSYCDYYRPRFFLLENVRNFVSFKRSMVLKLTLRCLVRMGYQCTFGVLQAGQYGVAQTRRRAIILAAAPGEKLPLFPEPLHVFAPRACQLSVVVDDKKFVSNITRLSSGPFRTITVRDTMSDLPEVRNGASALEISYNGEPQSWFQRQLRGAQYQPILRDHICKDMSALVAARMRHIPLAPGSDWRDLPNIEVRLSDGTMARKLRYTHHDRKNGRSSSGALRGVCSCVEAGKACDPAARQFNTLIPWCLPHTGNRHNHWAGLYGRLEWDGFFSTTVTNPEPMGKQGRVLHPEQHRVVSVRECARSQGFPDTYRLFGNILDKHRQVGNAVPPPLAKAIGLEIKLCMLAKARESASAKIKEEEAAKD
The term inhibition denotes the share of the control response that was lost under treatment. Turning to `Cc1nnc(N/N=C/c2cccs2)[nH]c1=O`, the inhibition is 2.68% (inactive).

Take `Cc1ccc(CNC(=O)CSc2nnc3c(n2)[nH]c2ccc(F)cc23)cc1`: the inhibition is 1.24% (inactive).

As to `COC(=O)CCCCC1=CCC2C(=O)C=C(O)C2C1` (stereo unspecified), the inhibition was 13.6% (inactive).

As to `O=C(COC(=O)c1ccc(F)cc1F)Nc1ncccn1`, the inhibition was 2.67% (inactive).

As for `Cc1ccc2cc(C)c(N3CCC(C)CC3)nc2c1`, the inhibition is 1.43% (inactive).

Turning to `CC(C)(C)N(Cc1ccccc1)C(=O)c1ccncc1`, the inhibition is 0.76% (inactive).

For the compound `C=CC1=C(C(=O)O)N2C(=O)[C@@H](NC(=O)/C(=N\OCC(=O)O)c3csc(N)n3)[C@H]2SC1`, the inhibition was 4.47% (inactive).

Regarding `O=C(Nc1cccc(-c2nc3ccccc3[nH]2)c1)c1ccc(C(=O)Nc2cccc(-c3nc4ccccc4[nH]3)c2)cc1`, the inhibition was 7.67% (inactive).

For `C=Cc1ccc(C(=O)N2CCCC(CCC(=O)N3CCN(c4ccccn4)CC3)C2)cc1` (stereo unspecified), the inhibition is 1.51% (inactive).

With `C/C(=N\Nc1ccc(S(N)(=O)=O)cc1[N+](=O)[O-])c1cccs1`, the inhibition was 1.78% (inactive).

Consider `O=c1[nH]c(/C=C/c2cccc(Br)c2)nc2ccccc12`, for which the inhibition is 3.81% (inactive).

Consider `C=C(C)C(=O)Nc1cccc(C2=NOC3(C2)C[C@H](C(N)=O)N(C(=O)C(c2ccccc2)c2ccccc2)C3)c1` (stereo partly specified), for which the inhibition is 20.2% (inactive).

For `COc1ccc(C(=O)/C=C/c2ccc(-c3ccccc3)cc2)cc1CSCC(=O)O`, the inhibition was 28.4% (inactive).

In the case of `O=C(COc1ccc(/C=N/NC(=O)c2ccc(O)cc2)cc1)Nc1ccc([N+](=O)[O-])cc1`, the inhibition was 39.5% (active).

Turning to `NNc1cccc(C=Cc2ccccc2)cc1=O`, the inhibition was 1.25% (inactive).

For `O=C(COc1ccc([N+](=O)[O-])cc1)Nc1ccc(N2CCCC2)cc1`, the inhibition is 6.61% (inactive).

In the case of `CCCCCCc1cc2cc(-c3nnc(-c4ccccc4)o3)c(=O)oc2cc1O`, the inhibition was 1.72% (inactive).

Regarding `CC1(C(=O)NS(=O)(=O)c2ccccc2)CCN1C(=O)C/C=C/c1ccccc1` (stereo unspecified), the inhibition is 0.79% (inactive).

Take `Cc1ccccc1NC(=O)CN1C(=O)N/C(=C\c2cccn2-c2cccc(C(=O)O)c2)C1=O`: the inhibition was 34.7% (active).

With `O=C(COC(=O)CCC(=O)c1cccs1)NCc1ccco1`, the inhibition is 3.72% (inactive).

For `CC1(C)Cc2nc3sc4c(SCC(=O)NC(c5ccccc5)c5ccccc5)ncnc4c3cc2CO1`, the inhibition is 2.65% (inactive).

Values taken from PubChem BioAssay AID602385 (Sanford-Burnham Center for Chemical Genomics, 2012).
